The list is not random: actives were taken first. Their share in the collection is about 1.6%.
KCNQ2 pot: potentiators of rat KCNQ2 potassium channel; Potassium voltage-gated channel subfamily KQT member 2 (Rattus norvegicus), O88943; CHO-K1 KCNQ2, FluxOR thallium flux fluorescence; stronger effect = higher value; B-score at 10 µM; 310,000 tested, 0.54% active; AID 2239, 2010;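 active means fluorescence ratio B-score at least 3 SD of library B-scores, with initial fluorescence B-score within 3 of them, cut at about 5.3 in these data; same plate scores as AID 2156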;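 further: B-score of peak minus minimum over baseline fluorescence ratio after K+ and Tl+ stimulus; positive B-score means potentiation of KCNQ2 with more thallium influx and brighter signal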
KCNQ2 inh: rat KCNQ2 potassium channel inhibitors, primary screen, cell-based, CHO-K1, FluxOR thallium flux, B-score | AID 2156, 2009 | Potassium voltage-gated channel subfamily KQT member 2 (Rattus norvegicus), O88943 | 20 min; stronger effect = lower value | B-score at 10 µM | 310,000 tested, 1.1% active;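 active means fluorescence ratio B-score at most minus 3 library SDs, with starting brightness B-score within 2 library SDs, cut at about -5.5 in these data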
Numbers stand for hits; 0 = inactive; - = no result given.

SMILES	KCNQ2 pot	KCNQ2 inh
O=C(N=Nc1c(O)[nH]c2ccc(F)cc12)C1COc2ccccc2O1 (stereo not drawn)	-	0
Cc1noc(C)c1-c1nnc(-c2ccc(OC(F)(F)F)cc2)o1	-	0
CSc1nc(-c2cccs2)c(C#N)c(=O)[nH]1	0	0
N#CC1=C(N)NC(SCC(=O)c2ccc(Br)cc2)=C(C#N)C12CCCCC2	0	-6.6
CC(OC(=O)Cn1cnc2ccccc2c1=O)C(=O)NCc1ccccc1 (stereo not drawn)	-	0
CCc1nnc(NC(=O)c2cc(-c3cccnc3)nc3ccccc23)s1	0	0
CC1=[N+]([O-])C(C)(C)N(O)C1(C)C	0	0
COc1ccc(-c2nn(-c3ccccc3)cc2C(=O)NCC(c2cccs2)N2CCOCC2)cc1 (stereo not drawn)	-	0
Cc1nc(-c2ccc(S(=O)(=O)NCc3cccnc3)s2)cs1	0	0
Oc1ccc2ccccc2c1CN1CCN(c2ccccc2F)CC1	13	0
CCCn1c(SCC(=O)NCC)nc2sc3c(c2c1=O)CCC3	-	0
Cc1cccc(CSc2nnc(-c3cccs3)n2Cc2ccco2)c1	0	-6.06
O=C(Cc1ccccc1)Nn1c(-c2ccccc2)nc2ccccc2c1=O	8.4	0
Cc1cccc(N2CCN(C(=O)C(C)n3nc(C)n4c(cc5occc54)c3=O)CC2)c1C (stereo not drawn)	0	-6.1
Cc1ccc(CNC(=O)COc2ccc(C(=O)c3ccc(F)cc3)cc2)cc1	-	0
c1ccc(C2CC(c3ccccc3)C(c3ccccc3)N2)cc1 (stereo not drawn)	-	0
COc1ccc(N2CCN(c3oc(Cc4cccc5ccccc45)nc3C#N)CC2)cc1	0	-7
COc1cc(C(=O)NCCSc2ccc(F)cc2)cc(OC)c1OC	0	0
CCCc1cc(-c2[nH]ncc2-c2ccc3c(c2)OCCCO3)c(O)cc1O	0	-8.5
O=C(O)C1Cc2c([nH]c3ccccc23)C(c2ccc3c(c2)OCO3)N1 (stereo not drawn)	-	0
S=c1[nH]nc(-c2cc3c(s2)-c2ccccc2CC3)o1	16	0
O=C(NCC(=O)N1CCC2(CC1)NCCc1[nH]cnc12)c1ccc2ccccc2c1	-	0
O=C(Nc1cc(C(F)(F)F)ccc1N1CCOCC1)C1Cc2ccccc2CN1C(=O)c1ccco1 (stereo not drawn)	0	-6.45
Cc1ccc(S(=O)(=O)N2CCC(=O)N(C(COCc3ccc(C(F)(F)F)cc3)C(C)C)CC2)cc1 (stereo not drawn)	-	0
CCn1c(C)cc(O)c(C(=O)Nc2cccc(Cl)c2)c1=O	0	0
SMILES	KCNQ2 pot	KCNQ2 inh
O=[N+]([O-])c1cccc(OCCCN2CCC(Cc3ccccc3)CC2)c1	0	-5.7
CCOc1cc(/C=N/NS(=O)(=O)c2ccccc2)ccc1OS(=O)(=O)c1ccc(C)cc1	-	0
CCCCc1ccc(-c2ccc(C)cc2O)nc1	0	0
O=S(=O)(Nc1cccc(-c2cn3c(n2)SCC3)c1)c1ccc(F)cc1F	-	0
COc1ccc(-c2nnc(-c3ccc(F)cc3)o2)cc1	0	0
CCNCCC(CCC(C)C)c1ccc2c(c1)OCO2 (stereo not drawn)	0	0
COc1ccc(/C=C/C(=O)c2ccc(O)cc2)cc1COc1ccc(F)cc1	-	0
COc1cccc(OC)c1C(=O)Nc1ccccc1NC(=O)c1c(OC)cccc1OC	0	0
Cc1ccc(S(=O)(=O)N2CCN(Cc3ccccc3C(F)(F)F)CC2)cc1	0	-6
Cc1nc2c(c(=O)n1CCC1=CCCCC1)c1nc3ccccc3nc1n2/N=C/c1ccco1	0	-7.7
O=C(NC(=S)N1CCc2ccccc21)c1ccccc1Br	14	0
CCN(Cc1ccc(OC)c(COC)c1)CC1CCCN(CCc2cccc(OC)c2)C1 (stereo not drawn)	0	0
Cc1ccccc1C(=O)NNC(=S)NC(=O)c1ccc(Cl)cc1Cl	0	0
CCNC(=O)CSc1nnc(-c2cccc(S(=O)(=O)N(CC)CC)c2)n1CCc1ccccc1	-	0
OC(COc1ccc(Cl)cc1)CN1CCC(Cc2ccccc2)CC1 (stereo not drawn)	-	0
Cc1ccc(-c2cc(C(=O)N3CCCC3)c3ccccc3n2)s1	0	-5.9
O=C(/C=C/Nc1ccc(Oc2ccccc2)cc1)c1ccco1	0	0
COc1cc(/C=N/NC(=O)Cc2ccccc2)ccc1Oc1ccc([N+](=O)[O-])cc1[N+](=O)[O-]	0	0
N=C1c2ccccc2CN1NC(=O)CC12CC3CC(CC(C3)C1)C2	18	0
O=C(CNS(=O)(=O)c1ccccc1)NCC(=O)OCc1ccc(Cl)cc1	-	0
O=C(Nc1nc2ccc(F)cc2s1)c1ccccn1	16	0
Cc1cc(-c2nc(C)c(C(=O)NN)s2)no1	0	0
Cc1ccc(C(=O)N/C(=C\c2cccs2)c2nc3ccccc3[nH]2)cc1	-	0
CCOC(=O)Cn1nnc2c(sc3nc4c(c(-c5ccc(Cl)cc5)c32)CCC4)c1=O	0	-6.7
Cc1cccc(C(=O)CC(=O)c2cc(Cl)ccc2O)c1	0	0
SMILES	KCNQ2 pot	KCNQ2 inh
O=C(OC(C(=O)NCc1ccc(F)cc1)c1ccccc1)c1ccco1 (stereo not drawn)	-	0
Cc1ccc(C(C(=O)NCc2ccc(F)cc2)N(Cc2ccco2)C(=O)c2snc(C(N)=O)c2N)o1 (stereo not drawn)	0	0
CCCn1c(NCc2ccc3c(c2)OCO3)nc2ccccc21	-	0
COc1cc(O)c(C(C)=O)c(CC(=O)O)c1	0	0
O=C(CN(CCO)c1ccccc1)Nc1ccc(Cl)c(S(=O)(=O)N2CCOCC2)c1	-	0
CN(CCOc1ccc(Br)cc1)C(=O)CNC(=O)c1ccc2ccccc2c1	0	-6.5
CC1Sc2ccc(S(=O)(=O)N3CCC(C(=O)NCc4ccccc4)CC3)cc2NC1=O (stereo not drawn)	0	0
Cc1cnn(C(=O)c2cc(-c3ccccn3)nc3ccc(Cl)cc23)c1	-	0
Cc1cc(C(=O)Nc2cccc(C)c2C)c2ccccc2n1	0	-5.8
Nc1ccc(/C=C/C(=O)c2cccs2)cc1	0	-6.9
CCOc1ccc(S(=O)(=O)n2cnc(C)c2)cc1	-	0
COc1ccccc1N1CCN(Cc2nc(N)nc(Nc3ccc(C)c(Cl)c3)n2)CC1	8.89	0
CCn1cc(-c2cc(C(=O)O)c3ccccc3n2)cn1	0	0
c1ccc(-c2nc3c4ccccc4ccn3c2CN2CCCCC2)cc1	0	-5.6
CC(Oc1ccc(F)cc1)C(=O)Nc1cc(S(=O)(=O)N2CCOCC2)ccc1N1CCCCC1 (stereo not drawn)	0	-8.1
Cc1ccc(CSCCNS(=O)(=O)c2ccccc2)cc1	-	0
CC(OC(=O)CNC(=O)c1ccc2ccccc2c1)C(=O)N(C)C1CCCCC1 (stereo not drawn)	-	0
Cc1ccc2c(C)c(C(=O)N3CCC(O)(c4ccccc4)CC3)oc2c1C	0	-5.9
CCCn1ncc(CN2CCC(n3nccc3NC(=O)CCc3ccccc3)CC2)c1C	0	0

Source: PubChem (Johns Hopkins Ion Channel Center)
